# From ChEMBL document CHEMBL3433997, “St. Jude Leishmania screening dataset” (2016)
# Tests used:
# Assay type in all cases: functional
# [1] = molecular target: Solute carrier family 2, facilitated glucose transporter member 1 (Homo sapiens) (UniProt P11166); assay: ST_JUDE_LEISH: Cytotoxicity at 2uM final concentration against transgenic Leishmania Mexicana promastigotes LmGLUT1 that are glucose transport deficient and complemented with the human glucose transporter GLUT1. Activity is measured by DNA content using SYBR green in vitro
# Chain of Solute carrier family 2, facilitated glucose transporter member 1 (Homo sapiens) (P11166 whole entry): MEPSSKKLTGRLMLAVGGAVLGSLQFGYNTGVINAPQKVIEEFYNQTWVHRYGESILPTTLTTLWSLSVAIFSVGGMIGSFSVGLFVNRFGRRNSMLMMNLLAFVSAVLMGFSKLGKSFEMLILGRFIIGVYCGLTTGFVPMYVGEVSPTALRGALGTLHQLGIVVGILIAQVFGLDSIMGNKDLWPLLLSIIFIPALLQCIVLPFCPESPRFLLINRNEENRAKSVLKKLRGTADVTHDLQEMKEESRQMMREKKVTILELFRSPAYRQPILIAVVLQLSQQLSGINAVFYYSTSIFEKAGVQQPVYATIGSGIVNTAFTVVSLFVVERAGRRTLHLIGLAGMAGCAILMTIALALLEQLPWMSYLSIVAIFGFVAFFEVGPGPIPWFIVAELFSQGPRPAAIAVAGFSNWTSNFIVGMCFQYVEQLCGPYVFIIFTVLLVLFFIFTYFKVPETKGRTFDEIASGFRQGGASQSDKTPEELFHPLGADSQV
# [2] = molecular target: Hexose transporter 1 (Plasmodium falciparum) (UniProt O97467); assay: ST_JUDE_LEISH: Cytotoxicity at 2uM final concentration against transgenic Leishmania Mexicana promastigotes LmPfHT that are glucose transport deficient and complemented with the Plasmodium falciparum hexose transporter. Activity is measured by DNA content using SYBR green in vitro
# [3] = molecular target: Glucose transporter (Leishmania mexicana) (UniProt O61059); assay: ST_JUDE_LEISH: Cytotoxicity at 2uM final concentration against transgenic Leishmania Mexicana promastigotes LmGT2 that are glucose transport deficient and complemented with the L. Mexicana glucose transporter 2. Activity is measured by DNA content using SYBR green in vitro
SMILES,inhibition [1] [%],inhibition [2] [%],inhibition [3] [%]
CN(Cc1cccc(O)c1)C1CCN(c2cc(NC(=O)c3ccc(F)cc3)ccn2)CC1,2.02,3.1,3.78
O=C(Nc1ccc(Br)cc1)N1CCC(n2c(-c3ccccc3)nc3cccnc32)CC1,2.24,1.56,4.12
Cc1ccc(Nc2cc(C)nn2-c2nc(C)cc(O)n2)cc1,75.4,73.6,67.6
Cn1cnc2nc(NCCc3ccccc3)nc(NCc3cccc4ccccc34)c21,0.91,1.38,-1.12
COc1ccc2nc(N3CCNCC3)nc(NCCCc3ccccc3)c2c1,5.1,2.65,0
OC1CCC(Nc2ccc3ncc(-c4ccc(Cl)cc4)n3n2)CC1 (stereo unspecified),8.13,3.98,4.08
COc1ccc(Nc2nc(NCc3ccc(-n4ccnc4)cc3)cc(-c3ccc(OC)cc3)n2)cc1,3.31,2.46,3.46
Nc1c2ccccc2nc2cc([N+](=O)[O-])ccc12,8.44,9.98,0.99
COc1cc(Nc2ccc3cc(S(=O)(=O)N4CCCCC4C)ccc3n2)cc(OC)c1OC (stereo unspecified),6.4,34.2,0.58
Cc1nn(-c2ccccc2)c2c1C(c1ccc(C(C)C)cc1)N1C(=N2)N(Cc2ccccc2)c2ccccc21 (stereo unspecified),4.28,2.86,1.85
CN(C)Cc1c(O)ccc2[nH]c(-c3ccc(OC(F)(F)F)cc3)nc12,3.92,3.22,2.9
COc1cc(Nc2nccc(N3CCC(NC(=O)Nc4ccc5c(c4)OCO5)C3)n2)cc(OC)c1OC (stereo unspecified),11.1,6.84,8.87
CCN(CC)CCn1c(=N)n(CC(O)c2ccc(Cl)c(Cl)c2)c2ccccc21 (stereo unspecified),7.87,5.43,12.9
COc1ccc(C(=O)Nc2ccc(Nc3nc(C)cc(N(C)C)n3)cc2)c(OC)c1,5.81,6.65,5.62
N#Cc1cccc(C(=O)N2CCOC(CCN3CCC(c4ccccc4)CC3)(c3ccc(Cl)c(Cl)c3)C2)c1 (stereo unspecified),4.51,2.24,2.33
Cc1ccc2c(c1)C1(CC(=O)N(CCc3scnc3C)C1=O)C(=O)N2Cc1ccccc1 (stereo unspecified),2.62,3.66,3.42
Cn1ccnc1-c1nc2ccccn2c1NCC(=O)Nc1ccccc1N1CCCCC1,-1.68,-2.15,0.02
O=C(CCCCCNC(=O)c1ccc(O)c(-c2ccc(Cl)c(Cl)c2)c1)NCc1cccc2ccccc12,2.63,2.12,3.98
CCOc1ccc2c(c1)OC(c1ccccc1)(C(F)(F)F)NC2=O (stereo unspecified),0.56,-0.92,1.65
CC(C)(C)c1ccccc1OC(=O)c1ccccc1,-1.66,-1.47,-0.79
CN1CCN(c2cc3c(Nc4ccc5c(cnn5Cc5ccccc5)c4)ncnc3cn2)CC1,1.33,2.08,2.17
c1cc(CN2CCCCC2)cc(-c2ccc(-c3nc4ccccc4[nH]3)cc2)c1,-0.4,2.76,-1.06
Fc1ccc2[nH]c(-c3cccc(-c4cccc(CNCCN5CCNCC5)c4)c3)nc2c1,2.5,2.3,0.88
O=S(=O)(Nc1ccc(CCN2CCC(N3CCCCC3)CC2)cc1)c1cccc2cccnc12,3.76,3.39,1.88

SMILES,inhibition [1] [%],inhibition [2] [%],inhibition [3] [%]
CC1CCN(C(=O)C(Cc2c[nH]c3ccccc23)NS(=O)(=O)c2ccc(Cl)cc2)CC1 (stereo unspecified),0.31,1.31,-0.09
O=C(/C=C/c1ccc(Cl)c(Cl)c1)NCCCCCN1CCC(C(=O)Nc2cccc(Cl)c2)CC1,2.86,1.97,2.09
Fc1cccc(COc2ccc(Nc3ncnc4sc(C#C[C@H]5CC[C@H](CN6CCOCC6)N5)cc34)cc2Cl)c1,0.36,-0.26,-0.26
O=C(CCC1CCCCC1=O)c1ccccc1 (stereo unspecified),3.73,2.15,1.52
COc1ccc2nccc([C@@H](O)CN3CCC(NC(=O)Cn4nc(-c5ccc(C(F)(F)F)cc5)ccc4=O)CC3)c2c1,4.01,3.03,1.3
CC(=O)Oc1cc(C)ccc1C1CCN(CCCCNC(=O)c2ccc(NC(=O)c3ccc(Cl)cc3)cc2)CC1,1.6,1.07,1.52
Cc1cccc2nc(-c3ccc(-c4cccc(CNCCCN5CCCC5=O)c4)cc3)[nH]c12,7.98,9.6,8.02
O=C(/C=C/c1ccc(Cl)cc1)NCCCCCN1CCCN(C(=O)Nc2cccc(Cl)c2)CC1,-2.75,-1.85,-1.25
CS(=O)(=O)c1cccc(-c2cnc3[nH]cc(-c4cccc(CCN)c4)c3c2)c1,4.65,3.48,8.44
COc1cc(NC(=O)c2nn(CCCN3CCC(N4CCCC4)CC3)cc2-c2ccc(Cl)c(Cl)c2)cc(OC)c1OC,1.76,2.09,1.96
CC(=O)c1ccc(-c2ccc(C(=O)NCCCCN3CCC(c4ccc5c(c4O)CCCC5)CC3)cc2)cc1,3.01,3.4,1.3
CCCNCc1ccc(-c2ccc(CN(C(=O)c3nn(-c4ccccc4)nc3C)C(C)CN(C)C)cc2)nc1 (stereo unspecified),1.37,0.07,6.31
CCOC(=O)c1ccc(NC(=O)Nc2cccc(-c3ccc(-c4nc5cccc(C)c5[nH]4)s3)c2)cc1,-0.56,0.81,2.18
Nc1cc2c(C3CCN(CC4CCN(C(=O)/C=C/c5ccc(Cl)c(Cl)c5)CC4)CC3)c[nH]c2cn1,1.83,0.67,-0.09
CCOC(=O)C1=C(C)NC(C)=C(C(=O)OCC)C1(C(=O)OCc1ccccc1)c1cccc(C(F)(F)F)c1,2.88,3.39,4.11
O=C(Nc1ccc(-c2nc3ccccc3[nH]2)cc1)c1ccc(Cl)c([N+](=O)[O-])c1,1.55,1.9,1.41
FC(F)(F)c1cccc(CCNc2nccc(NCc3ccccc3Cl)n2)c1,5.73,4.26,0.1
Clc1cc(Nc2ncnc3sc(C#Cc4ncc[nH]4)cc23)ccc1OCc1ccccn1,-0.91,5.1,-0.27
CCN(CCCN1CCCCC1)c1cc(C)nc(Nc2ccc(Cl)cc2)n1,1.87,2.6,1.8
CNC(=N)c1ccc(NC(=O)Nc2ccc(C(=N)NC)cc2)cc1,4.64,1.88,3.62
CC(NC(=O)c1ccc(O)c(-c2ccc(Cl)c(Cl)c2)c1)C(=O)NC1CCCCC1 (stereo unspecified),5.53,4.55,5.71
CC(C)CNCc1cccc(-c2ccc(CN(CCCN3CCN(C)CC3)C(=O)CCC3CCCC3)cc2)c1,38.9,56.9,9.11
CCCCN(CCCC)CCCN(CCCN(CCCC)CCCC)c1cc(C)nc(Nc2ccc(Cl)cc2)n1,-0.03,0.22,0.44
O=C(Nc1cccc(-c2ccc(-c3nc4ccccc4[nH]3)cc2)c1)Nc1ccc(F)c(F)c1F,-2.14,1.23,2.03

SMILES,inhibition [1] [%],inhibition [2] [%],inhibition [3] [%]
CCOP(=O)(OCC)c1ccc(OC)c(-c2ccc[nH]2)c1,4.52,2.22,1.77
CCOC(=O)CCCOc1c(OC)cc(Cc2cnc(N)nc2N)cc1OC,-1.3,-0.68,-2.34
COCCNCc1cccc(-c2ccc3c(Nc4ccc(Oc5ccccc5)cc4)ccnc3c2)c1,-0.07,1.17,-0.14
O=C(N[C@H]1CCN(Cc2ccc(OCCCN3CCCCC3)cc2)C1)c1ccc(Cl)c(Cl)c1,2.14,3.98,3.42
CCCCN(CCCC)CCNC(=O)c1cccc(NC(=O)N2CCc3cc(SC)c(C(F)(F)F)cc32)c1,3.07,4.24,2.86
O=c1cc(NCCC(CNCc2ccoc2)NCc2cc(Br)cc(Br)c2)[nH]c2ccccc12 (stereo unspecified),6.77,6.66,9.4
c1cc(CN2CCN(CCN3CCOCC3)CC2)cc(-c2cccc(-c3nc4ccccc4[nH]3)c2)c1,-0.34,-0.24,-1.97
O=C(N[C@@H](Cc1ccccc1)[C@H](O)CNC1CCCCC1)c1cc(C2CCCC2)cc(N2CCCC2=O)c1,-1.39,-1.21,-3.12
CC[C@H](C)CNC(=O)c1ccnc(-c2ccc(CNC3Cc4ccccc4C3)cc2)c1,0.15,0.08,-0.69
O=C(NC1CCN(Cc2ccccc2O)C1)c1ccc(Cl)c(Cl)c1 (stereo unspecified),0.72,0.7,-5.99
CC(C)c1ccc(-c2nc3cc(Cl)cnc3[nH]2)cc1,3.03,3.85,4.06
CCN(CC)CCNC(=O)/C(=C/C=C/c1cc2cc(Cl)c(Cl)cc2[nH]1)OC,2.44,-0.18,-1.46
CCCC(C)NC[C@@H](O)[C@H](Cc1ccccc1)NC(=O)c1cc(NCC)cc(N2CCCCS2(=O)=O)c1 (stereo partly specified),0.32,0.76,-2.92
O=C(Nc1ccc(Cl)cc1)Nc1cccc(-c2cccc(-c3nc4cc(F)ccc4[nH]3)c2)c1,7,6.99,6.45
c1cc(-c2ccc(CN3CCCC3)cc2)cc(-c2nc3ccccc3[nH]2)c1,0.44,1.4,0.98
COc1cc(C(F)(F)F)cc2[nH]c(CNCCCNc3nc4ccccc4[nH]3)cc12,4.4,6.5,5.01
CCCC(C)Nc1nc(C)cc(N[C@@H](Cc2ccccc2)C(=O)Nc2ccccc2)n1 (stereo partly specified),2.98,3.18,0.41
CN(c1ncc(-c2cccc(CNCc3ccccc3O)c2)cn1)C1CCCCC1,-1.25,-0.2,0.12
N=C1N=C(N)NCN1OCc1ccc(Cl)c(Cl)c1,3.39,1.71,-0.31
O=C(Nc1cc(Cl)cc(Cl)c1)c1cc(Cl)c(=O)n(Cc2cccc(Cl)c2)c1,3.25,-1.14,-1.24
O=C(Nc1ccccc1)Nc1cccc(-c2cc(CNCCc3ccccc3)sc2-c2ccncc2)c1,-0.01,-0.54,4.67
NC1CCN(Cc2cccc(-c3ccc(-c4nc5cc(F)ccc5[nH]4)cc3)c2)C1 (stereo unspecified),2.82,1.25,-0.29
OCCCCCCNc1nc(NCc2ccccc2-c2ccc(C(F)(F)F)cc2)nc(N2CCNCC2)n1,1.31,-1.2,0.81
C=CC[C@H](C[C@H](O)[C@H](Cc1ccccc1)NC(=O)c1nn(-c2ccccc2)nc1C)C(=O)NC1CCCCC1,2.06,2.34,2.36
